The text below walks through data of PubChem BioAssay AID652105 (National Center for Advancing Translational Sciences (NCATS), 2013).

The campaign covered roughly 330,000 compounds. About 4,100 (1.2%) were called active. Roughly 2% stayed inconclusive and do not appear here. For the sample, actives were picked, then their nearest neighbours and some compounds at random. Unmarked numbers belong to inactive results. How the source made its calls: active means max response of -50% or lower; inconclusive means between -30% and -50%; inactive means -30% or higher.
On the % scale 0 is the no-effect control and ±100 the full control effect.

Phosphatidylinositol 5-phosphate 4-kinase type-2 alpha (Homo sapiens), sequence (P48426 whole entry, looked up): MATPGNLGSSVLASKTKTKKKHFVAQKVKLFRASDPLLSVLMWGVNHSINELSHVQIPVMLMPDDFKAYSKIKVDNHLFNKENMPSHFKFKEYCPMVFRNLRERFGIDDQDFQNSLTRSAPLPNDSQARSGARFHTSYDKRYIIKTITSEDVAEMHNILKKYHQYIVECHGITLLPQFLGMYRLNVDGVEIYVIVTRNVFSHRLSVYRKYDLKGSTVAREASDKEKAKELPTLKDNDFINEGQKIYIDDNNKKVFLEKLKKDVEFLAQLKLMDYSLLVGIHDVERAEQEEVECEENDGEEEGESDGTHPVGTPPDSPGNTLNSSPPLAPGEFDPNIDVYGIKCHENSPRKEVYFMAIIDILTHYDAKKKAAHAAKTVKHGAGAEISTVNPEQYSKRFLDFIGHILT

The test has as its target Phosphatidylinositol 5-phosphate 4-kinase type-2 alpha (Homo sapiens) (UniProt P48426). Briefly: qHTS for Inhibitors of phosphatidylinositol 5-phosphate 4-kinase (PI5P4K). Further: value at the top dose of about 77 µM. Particulars: PI5P4Kalpha enzyme, ADP-Glo luminescence, 60 min; stronger effect = lower value. In short, it runs like this:
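Luminescence from ADP-Glo served as readout of PI5P4Kalpha activity in a qHTS format. Reaction: enzyme, substrate, compound, ATP at 5 microM final, 60 min at RT.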
For the compound `O=C(/C=C/c1ccc2c(c1)OCCO2)c1ccc(O)cc1`, the max response was -20.1%.
As for `C[C@@H]1CN([C@H](C)CO)C(=O)CCCn2cc(nn2)CO[C@H]1CN(C)S(C)(=O)=O`, the max response is 6.16%.
Turning to `COc1cccc(CNC(=O)COC(=O)CN2C(=O)NC3(CCCCC3C)C2=O)c1` (stereo not drawn), the max response is -4.41%.
In the case of `COCOc1cccc(CN2CCC(C)(Oc3ccc(SC)cc3)C2)c1` (stereo not drawn), the max response is 9.73%.
Take `CC(=O)OCC(C)n1c(=O)c2ccccc2n1C(C)=O` (stereo not drawn): the max response was -0.324%.
Under `CCOc1ccc2[nH]c(=S)sc2c1` stands -59.6% (active).
The figure for `Cc1ccc(NS(=O)(=O)c2ccc(N/N=C/c3ccccc3OCC(=O)O)c([N+](=O)[O-])c2)c(C)c1` is 0.282%; for `COC(=O)c1ccc2nc(-c3ccc(OC)c(OC)c3)c(Cc3ccccc3)n2c1` it is -1.07%; for `COc1ccc(N(C(=O)c2cccnc2)S(=O)(=O)c2ccc(OC)c(OC)c2)cc1` it is 0.0951%.
The figure for `COc1ccc(-n2nnnc2-c2nc3ccccc3s2)cc1` is 11.9%; for `O=[N+]([O-])c1ccc(N2CCOCC2)cc1` it is 2.48%; for `O=[N+]([O-])c1cc(Cl)cc(/C=N/NC(=S)Nc2cc(S(=O)(=O)N3CCOCC3)ccc2Cl)c1O` it is -78.8% (active).
Consider `COc1ccc(CNC(=O)C2CCN(C(=O)c3ccccc3)CC2)cc1`, for which the max response was 6.89%.
`Cc1cc2nc(-c3ccc(Cl)cc3)c(Cc3cccc(F)c3)n2c(C)c1Br`: the max response was -6.22%.
Under `COc1cc2cc(C(=O)N/N=C/c3cccc(OC)c3OC)[nH]c2cc1OC` stands 0.853%; under `COc1ccc(C2CC(c3ccc([N+](=O)[O-])cc3)=NN2C(C)=O)cc1` (stereo not drawn), 0.372%.
The figure for `COc1ccc(NC(=O)C2Cc3c(-c4ccc5c(c4)OCO5)ccnc3O2)cn1` (stereo not drawn) is -13.8%; for `CN(CC(=O)Nc1cccc(F)c1)C(=O)CC1CCCC1` it is 2.62%; for `O=C(CSc1nc2ccccc2s1)Nc1ccc(C(=O)O)cc1` it is -69.8% (active).
For `CCCc1c(-c2ccccc2F)ncn1Cc1ccccc1OC`, the max response was 4%.
In the case of `C#CCN(C[C@@H]1[C@@H](OC(=O)NC2CC2)[C@@H](OC(=O)NC2CC2)Cn2c(=O)ccc(=O)n21)S(=O)(=O)c1ccc(C)cc1`, the max response was -1.14%.
With `C=CCn1c(=S)[nH]c2scc(-c3ccco3)c2c1=O`, the max response is -84.2% (active).
Under `CN(C)[C@@H]1C(=O)C(C(N)=O)=C(O)[C@@]2(O)C(=O)C3=C(O)c4c(O)ccc(Cl)c4[C@@H](O)[C@H]3C[C@@H]12` stands -11.8%.
